Among the data in ChEMBL document CHEMBL3988442, “University of Dundee, Small-Polar-MMV Screening Library” (2021) are Percent Effect values, retold here.

For test [1], the target named is T1, Aspartate--tRNA(Asp/Asn) ligase (Mycobacterium tuberculosis (strain ATCC 25618 / H37Rv)) (UniProt P9WFW3). Also: in the data most compounds retested in dose-response had high values.
T1 sequence (whole entry): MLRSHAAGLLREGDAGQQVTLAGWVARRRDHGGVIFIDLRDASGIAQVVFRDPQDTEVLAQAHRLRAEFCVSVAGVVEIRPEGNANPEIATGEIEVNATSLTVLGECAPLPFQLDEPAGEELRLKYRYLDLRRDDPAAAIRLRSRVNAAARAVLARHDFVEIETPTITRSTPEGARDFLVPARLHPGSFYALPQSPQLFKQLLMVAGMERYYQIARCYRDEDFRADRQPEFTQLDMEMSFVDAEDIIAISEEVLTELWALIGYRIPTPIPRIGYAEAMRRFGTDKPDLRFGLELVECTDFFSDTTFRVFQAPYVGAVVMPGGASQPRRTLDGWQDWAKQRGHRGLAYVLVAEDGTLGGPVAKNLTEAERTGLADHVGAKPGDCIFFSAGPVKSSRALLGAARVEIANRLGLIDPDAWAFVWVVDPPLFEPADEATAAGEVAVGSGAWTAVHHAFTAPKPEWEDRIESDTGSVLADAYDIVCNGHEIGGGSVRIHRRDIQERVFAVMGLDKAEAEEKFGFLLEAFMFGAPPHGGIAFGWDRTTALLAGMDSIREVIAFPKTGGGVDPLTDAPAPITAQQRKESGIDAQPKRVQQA
Nature of the test: Assay for Asp RNA synthetase-1 from Mycobacterium tuberculosis. In kind it is functional. Set-up: scale not given: direction of the effect not stated beside the values. Conditions: 30 µM.

The target of test [2] is Shiga toxin 2 (Escherichia coli O157:H7) (UniProt P09385+P09386). Nature of the test: E. coli 0.157:H7 Shiga Toxin SOP - stx2 screening assay. Also on record: scale not given: direction of the effect not stated beside the values. Type of test: functional. Conditions: 30 µM.

SMILES strings stand for the structures.

On to `N#Cc1ccnc(N2CCC(c3nccn3Cc3cscn3)CC2)c1`, for which, in test [1], the Percent Effect was -4.66%. On to `Cc1cc(C)n(CC(=O)N(C)Cc2csc(-c3cccs3)n2)c(=O)n1`, for which the Percent Effect in test [1] was -0.356%.

As for `CCc1nc(NS(=O)(=O)c2ccc(C)cc2Cl)no1`, the Percent Effect in test [1] is -5.6%. Still for that read-out and setting: the result for `CCCS(=O)(=O)N1CCC(NC(=O)c2cc(C)c(CC)s2)CC1` reads -2.13%. For `CCCS(=O)(=O)N1C[C@H]2OC(=O)N(CCc3cccc(Cl)c3)[C@H]2C1`, the Percent Effect in test [1] is -4.26%. In the case of `COc1ccccc1CN1C(=O)O[C@@H]2CN(c3nccs3)C[C@@H]21`, the Percent Effect in test [1] was -1.39%. Take `O=C(CCc1ccccc1)Nc1ncccc1OC(F)F`: the figures for the Percent Effect in test [1] and in test [2] were -3.26% and -5.61%, respectively.

On to `CCC(=O)NCc1cc(Br)ccc1OC(F)F`, for which the Percent Effect in test [1] turned out to be 0.885%.

With `O=C(c1cncc(N2CCC(O)(CO)CC2)n1)N1CCCC1`, the Percent Effect in test [1] is -3.27%.

As for `O=C(C1=CC2(CCNCC2)c2ccccc21)N1CCCC1`, the Percent Effect in test [1] is 3.17%; in test [2], -0.391%. `CSc1cccc(CN(C)C(=O)C2CC(=O)N(CCN(C)C)C2)c1` (configuration not stated): in test [1], the Percent Effect was -2.59%. In the case of `Cn1ccnc1-c1ccccc1C(=O)N1CCc2c(nc(N)[nH]c2=O)C1`, the Percent Effect was 2.08% in test [1] and -35.7% in test [2]. `FC(F)(F)COCCN1CCCC(c2noc(C3CC3)n2)C1` (configuration not stated): the Percent Effect in test [1] was -0.517%.

As for `CC(NC(=O)NCCCn1cccn1)c1cccnc1` (configuration not stated), the Percent Effect in test [1] is -3.83%. On to `Cc1cc(C)n(CCCNC(=O)C(C)NC(=O)c2ccccc2Cl)n1` (configuration not stated), for which the Percent Effect in test [1] is 1.92%; in test [2], -4.43%. Take `CCc1nc(CCNC(=O)Nc2cc(C(N)=O)sc2C)cs1`: in test [1], the Percent Effect is -1.32%. Take `CS(=O)(=O)NCCC(=O)NC1CCc2nccn2C1` (configuration not stated): the Percent Effect in test [1] was found to be 3.25%.

With `CNC(=O)Cn1cc(C#N)c(=O)c2cc(Br)ccc21`, the Percent Effect in test [1] came out at 0.0345%.

For the molecule `Cc1ccc(C#N)c(N2CCC(c3nccn3CCN(C)C)CC2)n1`, in test [1], the Percent Effect was -1.39%. Consider `O=C(c1cncc(N2CCC3(CCNCC3)CC2)n1)N1CCCC1`, for which the Percent Effect in test [1] was -3.85%. For `O=C1O[C@@H]2CN(Cc3ccccc3)C[C@@H]2N1CCCN1CCOCC1`, the Percent Effect in test [1] is -3.37%. For `Cc1ccc(NC2CCN(C(=O)Cn3nc(C)cc3C)CC2)nn1`, the Percent Effect is -3.3% in test [1] and 28.3% in test [2]. As to `Cc1cc(C)n(-c2cc(N3CCN(C(=O)C(C)(C)C)CC3)nc(C)n2)n1`, the Percent Effect in test [1] turned out to be 0.747%. With `Cn1cc(CN2CCCN(C(=O)c3ccc4c(c3)COC4)CC2)cn1`, the figures for the Percent Effect in test [1] and in test [2] were -0.281% and 30.1%, respectively. On to `Cc1nn(C)cc1C(=O)N1C[C@H]2CC[C@@H]1CN(S(=O)(=O)N(C)C)C2`, for which the Percent Effect in test [1] was 1.62%. Take `N#Cc1cccc(CS(=O)(=O)NCCC(O)c2ccccc2)c1` (configuration not stated): in test [1], the Percent Effect was -1.46%. Still for that read-out and setting: next, `CCc1nsc(NC2CCCn3nc(COC)nc32)n1` (configuration not stated): -2.56%. Take `CN(Cc1csc(-c2cccs2)n1)C(=O)CCn1ccccc1=O`: the Percent Effect in test [1] was -1.85%. As to `c1cnn(Cc2nnc(C3CCN(C4CCOCC4)CC3)n2C2CC2)c1`, in test [1], the Percent Effect was -4.17%. On to `CCC1CN(CCNC(C)=O)CCN1CCOC` (configuration not stated), for which the Percent Effect in test [1] was found to be 15%; in test [2], 16.5%. Consider `O=C([C@H]1C[C@@H]2CCN(C3CCOCC3)C[C@@H]2O1)N1CCOCC1`, for which the Percent Effect is 1.17% in test [1] and -10.3% in test [2].

For the molecule `O=C(Nc1cccc(OCc2ccc(F)cc2)c1)C1COCCO1` (configuration not stated), the Percent Effect in test [1] is -1.28%. Take `CCn1nc(CC(C)C)cc1C(=O)N1C[C@H](O)[C@@H](N2CCCCC2)C1`: the Percent Effect in test [1] is -2.61%. In the case of `CCOc1ncccc1CNC(=O)N1CCCC1c1ccncc1` (configuration not stated), in test [1], the Percent Effect was -0.287%. `N#CC(Sc1nnnn1C1CCOCC1)C1CCCCC1` (configuration not stated): in test [1], the Percent Effect was -2.4%. As for `CC(C)CN1CCCn2nc(CNC(=O)c3cccnc3O)cc2C1`, the Percent Effect in test [1] is -2.56%.

On to `O=C1OCCN1CCOc1nc(-c2ccccc2Cl)no1`, for which the Percent Effect in test [1] was -7.33%; in test [2] it was -14.8%. Consider `CC(=O)N(Cc1ncc(C(C)C)o1)C1CCN(Cc2ncc[nH]2)C1` (configuration not stated), for which the Percent Effect stood at 5.3% in test [1] and 10.9% in test [2]. Consider `O=C(CN(Cc1ccccc1)CC1CCOCC1)NC(=O)NC1CC1`, for which the figures for the Percent Effect in test [1] and in test [2] were 0.182% and -31.8%, respectively. In the same order, the values of `Cc1cc(C)cc(N(C)S(=O)(=O)c2cc(C(=O)O)cs2)c1` are 2.79% and -3.14%. Take `COc1ccccc1C(=O)N1CCCC1Cn1cc(C)cn1` (configuration not stated): the Percent Effect is 3.31% in test [1] and 26.5% in test [2]. Turning to `CC(C)(C)c1cnc(CN2CCC[C@H]2CO)o1`, the figures for the Percent Effect in test [1] and in test [2] were -4.22% and -5.47%, respectively.

Regarding `O=C(CN1CCC(c2ccnn2CCO)CC1)NCc1cccs1`, the Percent Effect in test [1] is -1.91%; in test [2], -10%. On to `COc1cccc(S(=O)(=O)N2CCC(O)(CN(C)C)C2)c1` (configuration not stated), for which the Percent Effect in test [1] is -0.221%; in test [2], 11.2%. As to `COc1cccc(-n2nnc(C(=O)N3CCCC3)c2C)c1`, the Percent Effect in test [1] is -2.63%; in test [2] it was 5.03%. For `CC(C(=O)NCc1ccnc(Oc2ccc(F)cc2)c1)n1cncn1` (configuration not stated), the results for the Percent Effect in test [1] and in test [2] were -5.88% and 6.33%, respectively. For `Cc1oc(C)c(C(=O)NCc2ccccc2S(=O)(=O)N(C)C)c1C` the same measures were -6.28% and 37.9%. As for `CN(C)Cc1nc(C(C)(C)NC(=O)C2CC(=O)N(CC3CC3)C2)no1` (configuration not stated), the Percent Effect in test [1] is -5.01%; in test [2], 25.1%. With `Cc1cc(C2CCCN2Cc2ccn(C)c(=O)c2)no1` (configuration not stated), the Percent Effect in test [1] was -1.63%; in test [2], 8.31%. In the case of `COC(=O)CC(c1ccccc1)c1oc(C)cc(=O)c1O` (configuration not stated), the figures for the Percent Effect in test [1] and in test [2] were -2.11% and -6.67%, respectively.

As for `CN1CCN(c2nc(O)c3c(-c4ccccn4)ccnc3n2)CC1`, the values for the Percent Effect in test [1] and in test [2] were -3.26% and 7.03%, respectively. Consider `Cc1nc(N2CCOCC2)nc2c1CN(C(=O)Cc1ccccn1)CC2`, for which the Percent Effect in test [1] was -2.71%; in test [2] it was -57.2%. In the same order, the values of `CCc1ncncc1C(=O)N1CCCN(Cc2ccc(C)cc2)CC1` are 7.33% and 16.1%. As for `Cc1nn(C(C)C)c(C)c1NC(=O)c1ccccc1`, the Percent Effect in test [1] was 1.73%; in test [2], -4.81%. Regarding `O=C1NCCN1C1CCN(CCc2cccs2)CC1`, the Percent Effect was -0.519% in test [1] and 4.4% in test [2]. Turning to `Cc1ccc(N2CC[C@H](OCC3CC3)[C@@H]2Cc2cnn(C)c2)nn1`, the results for the Percent Effect in test [1] and in test [2] were 2.69% and -6.34%, respectively. On to `Cc1ccccc1CSc1nc(N)cc(N2CCOC(C(N)=O)C2)n1` (configuration not stated), for which the Percent Effect is 3.12% in test [1] and -13.5% in test [2]. For `CN(Cc1ccc2c(c1)OCCO2)C(=O)Cn1cccnc1=O`, the Percent Effect in test [1] was -2.54%; in test [2], -20.6%. In the same order, the values of `O=C(NCCNc1cnccn1)C1CCN(C(=O)N2CCCC2)CC1` are 6.24% and -37.5%.

On to `O=C(Cn1c(=O)n(Cc2ccco2)c2ncccc21)NC1CCCCC1`, for which the Percent Effect in test [1] is -3.2%; in test [2], -5.4%.
